Laboratory results as given in PubChem BioAssay (NCI).
The panel holds about 79,000 compounds, 15% with a hit somewhere; the sample as a whole holds those more often. A number with no mark means an inactive call. Active and inactive are the calls of the source. Cut-off read from the data, not from the text of the source: active = growth inhibition above about 70%; inactive = the rest.

Key:
[1] = NCI Yeast Anticancer Drug Screen. Data for the rad50 strain (AID 155);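 note: 0% = growth of vehicle-only cultures of the same strain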; settings: S. cerevisiae rad50 strain growth inhibition, hits give high values
Method in brief: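 Inhibition values express reduced yeast growth in compound-treated cultures relative to vehicle-treated controls.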

[2] = NCI Yeast Anticancer Drug Screen. Data for the mec2-1 strain (AID 157); settings: S. cerevisiae mec2-1 strain, hits give high values
Method in brief: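 mec2-1 yeast strain, carrying an alteration in DNA damage repair or cell cycle control, was exposed to compounds; growth inhibition was measured relative to vehicle-treated controls.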

[3] = NCI Yeast Anticancer Drug Screen. Data for the sgs1 mgt1 strain (AID 161);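 note: 0% = growth of cultures given vehicle only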; settings: S. cerevisiae sgs1 mgt1 strain, hits give high values
Method in brief: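 Growth of a repair-deficient yeast mutant was monitored after compound treatment and expressed as inhibition relative to vehicle-treated cultures.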

[4] = NCI Yeast Anticancer Drug Screen. Data for the cln2 rad14 strain (AID 165);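 note: 0% = growth equal to vehicle treated cultures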; settings: S. cerevisiae cln2 rad14 strain, hits give high values
Method in brief: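 Yeast carrying cln2 and rad14 alterations (cell cycle control and DNA damage repair) were exposed to compounds. Growth inhibition was measured against vehicle-treated controls.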

[5] = NCI Yeast Anticancer Drug Screen. Data for the bub3 strain (AID 167); settings: S. cerevisiae bub3 mutant strain, hits give high values
Method in brief: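 Steps: expose the mutant yeast strain to compound; grow alongside vehicle-treated cultures; measure growth; express inhibition against the vehicle cultures.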

[6] = NCI Yeast Anticancer Drug Screen. Data for the mlh1 rad18 strain (AID 175); settings: S. cerevisiae mlh1 rad18 strain growth inhibition, hits give high values
Method in brief: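 Growth inhibition of the yeast strain was measured after compound exposure and expressed relative to vehicle-treated controls. The strain carries defined defects in DNA damage repair.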

[7] = at 5.0 µM (retest, dose inferred, filed as 0.5)
[8] = at 50.0 µM (retest, dose inferred, filed as 5.0)

Compound	growth inhibition [1, 7] [%]	growth inhibition [1, 8]	growth inhibition ([1]; at 50.0 µM)	growth inhibition [2, 7]	growth inhibition [2, 8]	growth inhibition ([2]; at 50.0 µM)	growth inhibition [3, 7]	growth inhibition [3, 8]	growth inhibition ([3]; at 50.0 µM)	growth inhibition [4, 7]	growth inhibition [4, 8]	growth inhibition ([4]; at 50.0 µM)	growth inhibition [5, 7]	growth inhibition [5, 8]	growth inhibition ([5]; at 50.0 µM)	growth inhibition [6, 7] [%]	growth inhibition [6, 8]	growth inhibition ([6]; at 50.0 µM)
O=C(O)CCCCC1CCCCC1.[Cu+2]	31	94% (active)	14.7%	23%	90% (active)	-3.1%	13%	93% (active)	36%	8%	30%	0.9%	17%	91% (active)	6.2%	19	94% (active)	1.85%
c1ccc(C[n+]2cccc(-c3cc4ccccc4[nH]3)c2)cc1	12	14%	-21.7%	0%	-42%	-24.6%	-9%	17%	-45.2%	-46%	-23%	77.3% (active)	-17%	-9%	-43.5%	-1	13%	-3.55%
Nc1ccc2ccccc2c1Cc1c(O)ccc2ccccc12	9	96% (active)	99.2% (active)	0%	98% (active)	98.8% (active)	6%	98% (active)	98.9% (active)	1%	88% (active)	84.5% (active)	0%	63%	88.8% (active)	6	88% (active)	95.7% (active)
CCOC(=O)C(C(=O)OCC)C1(c2ccccc2)OC(=O)c2ccccc21 (configuration not stated)	0	13%	0.55%	13%	27%	5.3%	-1%	21%	52.9%	-1%	17%	19.1%	-7%	-6%	8.8%	-4	5%	-8.55%
O=[N+]([O-])c1ccc(NSc2ccccc2)cc1	-14	98% (active)	89.2% (active)	2%	99% (active)	92.5% (active)	5%	97% (active)	90.2% (active)	21%	99% (active)	90.6% (active)	10%	98% (active)	91.3% (active)	6	99% (active)	88.2% (active)
CC(C)C(OC(=O)c1ccc(NCc2cc(O)ccc2O)cc1)C(C)C	21	97% (active)	89.5% (active)	23%	99% (active)	92% (active)	35%	99% (active)	90.6% (active)	21%	99% (active)	88% (active)	29%	99% (active)	89.8% (active)	27	99% (active)	86% (active)
CC1=C(C(=O)Nc2cccc(Cl)c2)C(c2ccccc2O)C(C(=O)Nc2cccc(Cl)c2)=C(C)N1	25	25%	55.6%	14%	14%	65%	9%	9%	56.5%	10%	10%	59.2%	12%	12%	57.9%	25	25%	32.3%
O=[N+]([O-])c1ccc(Oc2c(Cl)cccc2Cl)cc1	-7	9%	-12.9%	-13%	-5%	-11.7%	-6%	-33%	5.4%	-9%	-1%	-44.1%	14%	19%	75.5% (active)	-12	13%	14.8%
N#CSCC(=O)c1ccc(Cl)cc1	43	61%	89.5% (active)	60%	63%	91% (active)	92% (active)	98% (active)	92.5% (active)	83% (active)	98% (active)	89.5% (active)	93% (active)	99% (active)	89.5% (active)	36	56%	89.5% (active)
NCCCSc1ccc(Br)cc1	-10	13%	9.6%	-4%	-5%	34.3%	-4%	47%	20.1%	0%	17%	35.1%	-22%	-21%	8.3%	-4	13%	8.5%
CS(=O)(=O)OC1COC2C(I)COC12 (configuration not stated)	-1	55%	7.85%	3%	58%	-11.8%	-1%	83% (active)	1.85%	5%	30%	13.7%	-1%	83% (active)	77.3% (active)	2	84% (active)	19.9%
Cc1ccc(N=c2cc(-c3ccccc3)oc3ccccc23)c(C)c1	1	74% (active)	3%	-11%	48%	-12.4%	3%	93% (active)	11%	5%	51%	8.1%	11%	94% (active)	5.6%	4	94% (active)	18.6%
C=C1C(=O)OC2CC1C(O)C/C(C)=C/CC/C(C)=C/C(O)CC2C (configuration not stated)	18	70% (active)	-4.95%	19%	84% (active)	-20.6%	15%	54%	9.6%	11%	46%	-5%	26%	84% (active)	-7.7%	48	95% (active)	83.5% (active)
COC(=O)c1[nH]c(=O)c(C#N)c(C(=O)OC)c1C(=O)c1ccc(Cl)c(Cl)c1	-19	90% (active)	97% (active)	-18%	55%	73% (active)	23%	72% (active)	95.4% (active)	3%	61%	46.1%	-22%	90% (active)	79.5% (active)	-12	90% (active)	93.9% (active)
CCC1CCC(CC)C1=O (configuration not stated)	1	5%	94.2% (active)	-2%	-1%	93.9% (active)	0%	3%	51.6%	-2%	3%	36.5%	2%	4%	97.4% (active)	-2	7%	43.2%
Cc1ccc(N)c(Cc2c(O)ccc3ccccc23)c1	2	79% (active)	98.2% (active)	4%	75% (active)	98.7% (active)	1%	79% (active)	98.8% (active)	-7%	64%	98.5% (active)	0%	66%	98.7% (active)	1	82% (active)	98.6% (active)
COC(=O)C12Oc3ccc(-c4ccc5c(c4O)C(O)=C4C(=O)CC(C)C(O)C4(C(=O)OC)O5)c(O)c3C(O)=C1C(=O)CC(C)C2O (configuration not stated)	57	97% (active)	90.5% (active)	61%	96% (active)	88.3% (active)	37%	98% (active)	82.5% (active)	6%	96% (active)	91.2% (active)	53%	97% (active)	94.1% (active)	57	97% (active)	80.8% (active)
Nc1nc(N)c2c(ccc3c2ccn3Cc2cccc([N+](=O)[O-])c2)n1	39	60%	19.9%	70% (active)	90% (active)	0.75%	56%	67%	54.4%	38%	53%	57.5%	43%	51%	83.5% (active)	29	46%	14.6%
CN(C)C1CCC(N=Nc2cc([N+](=O)[O-])ccc2C(=O)O)CC1 (configuration not stated)	-7	55%	86.2% (active)	7%	23%	56.7%	-2%	49%	83.6% (active)	1%	18%	15.6%	7%	87% (active)	94.3% (active)	-1	61%	84.9% (active)
